Test systems include NCI-H23 lung; NCI-H226 lung; NCI-H322M lung; HOP-62 NSCLC; NCI-H460 lung; HOP-92 NSCLC; A549/ATCC NSCLC; 786-0 renal; COLO 205 colon; NCI-H522 lung.
What all share (test): NCI-60 one-dose screen, 48 h (100 = growth as untreated, 0 = no growth, -100 = all killed)
Holding throughout (details): 10 µM unless noted

Several values for one entry are separate records, joined by “and”; a condition that tells them apart may be missing. Equal entries are not always repeated. Compounds without any hit were thinned out: in the full panel of roughly 83,000, 20% have a hit.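 Single-dose data. Exposure time 48 hours. Values below 10 considered active.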 Values without a mark were called inactive. Activity calls are given as the source filed them.

In the case of `C[C@H](O)CCC(=O)c1ccoc1`, the growth with NCI-H23 lung is 99.7%; with NCI-H226 lung, 99.2%; with NCI-H322M lung, 106%; in the assay with HOP-62 NSCLC, 108%; in the assay with NCI-H460 lung, 105%; with HOP-92 NSCLC, 111%. Also, the growth was 97% in the assay on A549/ATCC NSCLC, 106% in the assay on 786-0 renal and 116% in the assay on COLO 205 colon.

As for `CCOP(=O)(OCC)C(=O)N(CC)CC`, the growth with NCI-H23 lung is 105%; with NCI-H226 lung it was 94.3%; in the assay with NCI-H322M lung it was 105%; in the assay on HOP-62 NSCLC, 99.9%; in the assay on NCI-H460 lung, 103%; in the assay on NCI-H522 lung, 91.7%. Moreover, the growth with A549/ATCC NSCLC is 98.4%; in the assay with 786-0 renal it was 98%; with COLO 205 colon it was 118%.

Take `O=C(O)c1ccc(=O)[nH]c1`: the growth in the assay with NCI-H23 lung was 88.5% and 105%; with NCI-H226 lung, 96.3% and 89.5%; in the assay with NCI-H322M lung, 108% and 105%; in the assay with HOP-62 NSCLC, 98.8% and 85.9%; with NCI-H460 lung, 111% and 104%; in the assay with HOP-92 NSCLC it was 100%. In addition, the growth in the assay on A549/ATCC NSCLC is 87.7%; with 786-0 renal, 96.7% and 99.6%; with COLO 205 colon it was 98.3% and 98.9%.

In the case of `Nc1nc(=S)nc(N)[nH]1`, the growth in the assay on NCI-H23 lung is 89.5%; with NCI-H226 lung, 96.9%; in the assay on NCI-H322M lung it was 102%; in the assay on HOP-62 NSCLC, 89%; in the assay on NCI-H460 lung, 111%; in the assay with NCI-H522 lung, 75.5%. Further, in the assay on 786-0 renal, the growth was 88.6%.

Regarding `COc1cc(/C=C\[N+](=O)[O-])ccc1OCc1ccccc1`, the growth was 34.6% in the assay on NCI-H23 lung; 105% with NCI-H226 lung; 94.5% in the assay with NCI-H322M lung; 62.4% in the assay with NCI-H460 lung; 66.3% in the assay with HOP-92 NSCLC; 73.5% with NCI-H522 lung. The growth in the assay with A549/ATCC NSCLC was 64.7%; in the assay with 786-0 renal, -17.4% (active).

`O=[N+]([O-])c1ccc(P(=O)(O)O)cc1`: the growth with NCI-H23 lung was 105%; in the assay on NCI-H226 lung it was 97.6%; in the assay with NCI-H322M lung, 101%; with NCI-H460 lung, 103%; in the assay on HOP-92 NSCLC it was 85%; in the assay with NCI-H522 lung, 92.3%. Further, the figures for the growth with A549/ATCC NSCLC, in the assay on 786-0 renal and in the assay on COLO 205 colon were 103%, 96% and 103%, respectively.

In the case of `CCN(CC)CCn1c(=O)n(C)c2ccccc21`, the growth with NCI-H23 lung is 97.4%; with NCI-H226 lung it was 102%; with NCI-H322M lung, 106%; with NCI-H460 lung it was 106%; in the assay on HOP-92 NSCLC it was 93.7%; with NCI-H522 lung, 108%. The figures for the growth with A549/ATCC NSCLC, with 786-0 renal and with COLO 205 colon were 105%, 111% and 109%, respectively.

Regarding `CN1[C@@H](CC(=O)c2ccccc2)CCC[C@H]1CC(=O)c1ccccc1`, the growth with NCI-H23 lung was 97.2%; with NCI-H226 lung, 96.7%; in the assay with NCI-H322M lung, 110%; in the assay with NCI-H460 lung, 115%; in the assay with HOP-92 NSCLC, 111%; in the assay with NCI-H522 lung, 86.9%. The growth was 93.8% in the assay on A549/ATCC NSCLC, 108% with 786-0 renal and 114% in the assay with COLO 205 colon.

Consider `Cc1cc[c-]cc1.Fc1c[c-]c(-c2ccccn2)c(F)c1.N#CCC[PH+](CCC#N)c1ccccc1.[Pt+2]`, for which the growth is 34.3% in the assay with NCI-H23 lung; 72.3% with NCI-H226 lung; 79.4% in the assay on NCI-H322M lung; 43.1% with NCI-H460 lung; 16.3% in the assay on HOP-92 NSCLC; 16% in the assay with NCI-H522 lung. Besides, the growth is 50.5% with A549/ATCC NSCLC, 48.9% in the assay with 786-0 renal and 12.5% in the assay with COLO 205 colon.

Regarding `CN1C2CCC1[C@@H](COC(=O)c1ccccc1)[C@@H](O)C2` (stereo partly specified), the growth was 108% in the assay with NCI-H23 lung; 119% in the assay on NCI-H322M lung; 99.7% in the assay on HOP-62 NSCLC; 113% with NCI-H460 lung; 69.9% with HOP-92 NSCLC; 64.9% in the assay on NCI-H522 lung. Moreover, the growth is 99.2% in the assay on A549/ATCC NSCLC, 108% in the assay with 786-0 renal and 129% with COLO 205 colon.

`C[Se]/C=C1/C(=O)N(c2c(Cl)cccc2Cl)c2ccccc21`: the growth was 39% in the assay on NCI-H23 lung; 10.9% in the assay with NCI-H226 lung; 37.5% in the assay with NCI-H322M lung; 14.6% in the assay on NCI-H460 lung; 15.7% in the assay on HOP-92 NSCLC; 21.1% in the assay on NCI-H522 lung. Moreover, the results for the growth in the assay on A549/ATCC NSCLC, with 786-0 renal and in the assay on COLO 205 colon were 7.85% (active), 51.1% and 38.9%, respectively.

Consider `CCCN1C(=O)NC(=O)C(CC)(N2C(=O)c3c(F)c(F)c(F)c(F)c3C2=O)C1=O` (stereo unspecified), for which the growth was -52.1% (active) in the assay on NCI-H23 lung; -57.7% (active) in the assay with NCI-H322M lung; -57.3% (active) in the assay on HOP-62 NSCLC; -81% (active) with NCI-H460 lung; -50.5% (active) in the assay with HOP-92 NSCLC; -82.3% (active) in the assay on NCI-H522 lung. Further, the growth in the assay with A549/ATCC NSCLC is -64.7% (active); in the assay with 786-0 renal it was -58.5% (active); with COLO 205 colon, -81.9% (active).

Take `O=C/C=C/c1ccco1`: the growth with NCI-H23 lung is 101%; in the assay with NCI-H226 lung, 107%; in the assay with NCI-H322M lung, 111%; in the assay on NCI-H460 lung it was 111%; with HOP-92 NSCLC, 94.3%; in the assay with NCI-H522 lung it was 92%. Further, the growth in the assay with A549/ATCC NSCLC was 85.6%; in the assay on 786-0 renal, 100%; with COLO 205 colon, 115%.

Turning to `C[N+]12CCC34C5=CC(=O)C(=O)C=C5[N+]5(C)C(=O)CC6OCC=C(C1)C(CC32)C6C45` (stereo unspecified), the growth in the assay with NCI-H23 lung was 117%; with NCI-H226 lung it was 98.6%; in the assay on NCI-H322M lung it was 98.5%; in the assay with NCI-H460 lung it was 105%; in the assay on A549/ATCC NSCLC, 106%; in the assay with 786-0 renal, 112%. In the assay with COLO 205 colon, the growth was 101%.

Source of the values: PubChem BioAssay (NCI).
